Assay outcomes from PubChem BioAssay.
Only some compounds are listed: those with a hit (about 1.3% of all), similar ones and a draw of the others.
KCNH2 3.1 inh – inhibitors of human KCNH2 3.1 potassium channel isoform | U2OS KCNH2 3.1, thallium flux FluxOr; active compounds read low | activity change, % (tested at about 1.8 µM) | 0.95% of 340,000 active;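 active means maximum activity change below -70%; inconclusive means maximum activity change from -70% to -50%; inactive means maximum activity change above -50%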;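 further: thallium influx rate constant from kinetic fluorescence after stimulation buffer; on the % scale 0 is the no-effect control and ±100 the full control effect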
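Thallium flux read-out: FluxOr dye with Red40 quencher in HBSS/HEPES, 45 min at RT. Rate constants from kinetic reads were normalized to positive and negative DMSO controls. Cells: U2OS virally expressing the 3.1 isoform.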
TRPV1 ag – agonists of human vanilloid receptor 1 (TRPV1); TRPV1-expressing cells, Fluo-8 calcium influx, agonist mode; activation, % at 8.33 µM; 0.19% of 320,000 active; AID 540275; in the data active means activation above about 80%; inconclusive means between about 30% and that limit; further: 0% is about no effect
Target sequence (Q8NER1 whole entry, looked up): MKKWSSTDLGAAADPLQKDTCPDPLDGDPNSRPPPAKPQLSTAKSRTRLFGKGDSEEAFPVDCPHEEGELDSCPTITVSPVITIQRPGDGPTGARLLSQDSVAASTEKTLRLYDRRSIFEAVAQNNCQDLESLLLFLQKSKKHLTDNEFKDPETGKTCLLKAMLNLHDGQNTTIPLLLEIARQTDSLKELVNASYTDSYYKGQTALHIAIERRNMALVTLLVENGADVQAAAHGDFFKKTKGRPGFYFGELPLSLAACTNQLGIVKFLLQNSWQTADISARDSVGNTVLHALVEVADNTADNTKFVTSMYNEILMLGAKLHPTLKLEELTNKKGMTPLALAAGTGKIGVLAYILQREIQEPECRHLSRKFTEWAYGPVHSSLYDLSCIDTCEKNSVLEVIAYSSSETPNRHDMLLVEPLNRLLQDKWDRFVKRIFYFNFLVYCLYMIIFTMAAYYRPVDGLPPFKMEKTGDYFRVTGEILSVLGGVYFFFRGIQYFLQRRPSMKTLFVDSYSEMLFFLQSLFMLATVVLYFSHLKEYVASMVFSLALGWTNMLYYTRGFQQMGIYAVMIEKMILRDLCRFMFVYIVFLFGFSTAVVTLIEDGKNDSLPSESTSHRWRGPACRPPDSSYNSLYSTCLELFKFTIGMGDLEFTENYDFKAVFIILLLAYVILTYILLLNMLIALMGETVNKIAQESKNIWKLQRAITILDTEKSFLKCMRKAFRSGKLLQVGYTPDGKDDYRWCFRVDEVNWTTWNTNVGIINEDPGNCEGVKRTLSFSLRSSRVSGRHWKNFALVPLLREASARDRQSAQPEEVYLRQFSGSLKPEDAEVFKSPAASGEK
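TRPV1-expressing cells were cultured overnight at 35.5C and loaded with Fluo-8 calcium dye for 40 to 90 min at room temperature. After a 10 s baseline, compound was added and calcium influx was read kinetically for 3 min (ex 480/em 520 nm).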
TRPML1 agonist – activates the human TRPML1 channel; Q9GZU1; TRPML1-expressing cells, Ca2+ dye fluorescence, FDSS; activation, % (no concentration beside the values); 0.12% of 410,000 active; AID 624414; in the data active means activation above about 50%; inconclusive means mostly about 30% to 49%; further: 0% is about no effect
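Tetracycline-induced TRPML1-DL cells are seeded and incubated overnight before loading with a no-wash Ca2+ dye and quencher. Agonist activity is taken from the 110 s fluorescence read following compound pin-transfer on an FDSS, before EC80 54-4 challenge.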
TRPML1 blocker – inhibitors of human TRPML1 channel; 0.02% of 390,000 active; Q9GZU1; activity change, negative = inhibition, % (no concentration beside the values); TRPML1-inducible cells, Ca2+ dye fluorescence, FDSS; active compounds read low; inhibition of EC80 agonist-evoked calcium signal; AID 624415; in the data active means activity change below about -50%; inconclusive means between about -30% and that limit;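 further: stimulus is agonist 54-4 at its EC80 concentration; on the % scale 0 is the no-effect control and ±100 the full control effect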
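TRPML1-DL cells, Tet-induced overnight (~16 h, 37 °C) at 1,500 cells/well, were loaded with Ca8 no-wash dye plus quencher for 45-90 min at room temperature. Compounds were pinned during FDSS kinetic reading; agonist 54-4 at EC80 (4 uM final) then added.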
KCNH2 WT inh – blocks the wildtype human KCNH2 potassium channel; 0.37% of 340,000 active; activity change, % at 1.84 µM; U2OS, BacMam KCNH2, thallium flux FluxOr; active compounds read low; Q12809;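 active means maximum activity change below -70%; inconclusive means maximum activity change between -70% and -50%; inactive means maximum activity change above -50%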; further: on the % scale 0 is the no-effect control and ±100 the full control effect
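U2OS cells transduced with wild-type KCNH2 virus are loaded with FluxOr dye for 45 min, and thallium flux is measured in kinetic reads before and after stimulation buffer. Rate constants are normalized to DMSO controls.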
TRPV1 PAM – human TRPV1 potentiation; Q8NER1; TRPV1-expressing cells, Fluo-8 calcium influx, capsaicin EC20 potentiation; potentiation, % at 8.33 µM; 0.02% of 320,000 active; AID 540277; in the data active means potentiation above about 80%; inconclusive means between about 30% and that limit; further: 0% is about no effect
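Fluo-8 calcium influx in TRPV1-expressing cells, kinetic read (ex 480/em 520 nm). Compound added and read 3 min for agonist activity, followed by capsaicin at EC20 final and 2 min further read for enhancement.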
Numbers without * were called inactive; ? = inconclusive; . = not tested or not shown.

SMILES	KCNH2 3.1 inh	TRPV1 ag	TRPML1 agonist	TRPML1 blocker	KCNH2 WT inh	TRPV1 PAM
CSc1ccc(CN(C)CC(=O)Nc2ccccc2C(=O)NC2CC2)cc1	2	20	0	27	1	-5
c1cc2nncn2nc1N1CCCC1	2	-3	-1	5	-6	2
CS(=O)(=O)N1CCN(c2ccc(NC(=O)c3ccc(-c4ccc(Cl)cc4)o3)cc2)CC1	-32	3	1	-10	12	-11
Cc1nc(Nc2cccc(F)c2)c2oc3ccccc3c2n1	-13	99*	1	14	-10	17
CC1CCN(C(=O)/C=C/c2ccc(C(C)(C)C)cc2)CC1	-8	89*	3	-11	3	-11
O=C(Nc1ccc(N2CCOCC2)cc1)c1ccc2ncsc2c1	1	.	0	12	-3	.
N#C/C(=C\c1ccccc1C(F)(F)F)C(=O)Nc1ccccc1	-177*	-2	0	93	1	7
O=[N+]([O-])c1ccc(O/N=[N+](\[O-])N2CCCCC2)c([N+](=O)[O-])c1	.	.	1	34	.	.
CC(=O)Nc1ccc(S(=O)(=O)NCCOc2ccc(Cl)cc2C)cc1	-190*	-1	1	74	-120*	8
O=C(Nc1cccc(-c2cccc(F)c2)c1)C1CCN(CC2CCOC2)CC1 (configuration not stated)	-79*	13	2	-9	-44	-5
Cc1ccc(S(=O)(=O)Nc2ccc(N3CCOCC3)cc2)cc1	12	-5	0	-1	-22	9
CCN(CC)c1ccc(C=C2C(=O)OC(c3ccccc3)OC2=O)cc1 (configuration not stated)	10	-2	0	-6	-6	3
Cc1c(F)cccc1Cn1cnc2c(cnn2C(C)(C)C)c1=O	.	.	2	-1	.	.
c1ccc(Cc2ccc(OCCCNC3CCCC3)cc2)cc1	.	6	.	.	.	2
Cc1ccccc1CNC(=O)C(=O)NCCC1CCCCN1S(=O)(=O)c1cccs1 (configuration not stated)	-166*	?	1	91	-144*	-22
Cc1cc(C)cc(NC(=O)Cn2c(=O)n(C(C)C)c(=O)c3oc4ccccc4c32)c1	.	.	-1	7	.	.
COc1ccc(Nc2ncnc3c2oc2ccccc23)cc1	-1	93*	0	10	4	-15
c1ccc2c(CCc3c[nH]c4ccccc34)ccnc2c1	.	.	18	.	.	.
COc1ccc(C[C@H]2CN3C(=NC[C@@H]3C(C)C)N2CCNC(=O)CCC2CCCCC2)cc1	15	1	0	28	-18	-7
Cc1ccc(-n2c3nc(=O)[nH]c(=O)c-3cc3c(C)nn(-c4ccccc4)c32)c(C)c1	-149*	-3	1	4	-151*	-5
O=C(NCCCn1ccnc1)/C(=C/c1ccc(Cl)cc1)NC(=O)c1ccccc1	-105*	-3	0	18	-129*	8
O=C(Nc1ccc(N2CCN(C(=O)c3ccc(Cl)cc3)CC2)cc1)c1ccc(Br)o1	-90*	14	2	-2	-7	-7
CCOC(=O)c1ccc(N(C(=O)c2ccccc2)c2ccccc2)cc1	.	.	0	.	.	.
O=C(CN(CCc1c[nH]c2ccccc12)S(=O)(=O)c1ccccc1)N1CCCCCC1	.	.	0	.	.	.
COC(=O)c1cc(NC(=O)Nc2ccccc2)ccc1Cl	-7	83*	1	14	-5	-21
SMILES	KCNH2 3.1 inh	TRPV1 ag	TRPML1 agonist	TRPML1 blocker	KCNH2 WT inh	TRPV1 PAM
Cc1ccc(N2C(=O)c3oc4cc(C)c(C)cc4c(=O)c3C2c2cccc(O)c2)nc1 (configuration not stated)	.	.	0	2	.	.
COc1ccc(C(=O)Nc2ccc(C3(C#N)CCCC3)cc2)cc1	-13	89*	0	-2	-7	-29
Clc1ccc(Cl)c(OCCCCN2CCCCC2)c1	-158*	1	1	4	-137*	0
Cc1cccc2c(C(O)c3cn(C)c4ccccc34)c[nH]c12 (configuration not stated)	.	.	1	.	.	.
CC(=O)c1ccc(NC(=O)c2ccc3snnc3c2)cc1	20	?	0	1	5	-10
Cc1cc(C)nc(/N=C(\N)Nc2ccc(-c3ccccc3)cc2)n1	-80*	6	?	13	32	2
CCCN1C2CCCC1CC(NC(=O)Nc1cccc(C(C)=O)c1)C2 (configuration not stated)	5	2	1	-3	4	-23
CC(=O)NC1CCCc2c1cnn2-c1ccc(C(C)(C)C)cc1 (configuration not stated)	3	?	-1	-15	6	-10
O=C(Nc1nc(-c2cccc3ccccc23)cs1)c1ccc2c(c1)S(=O)(=O)c1ccccc1C2=O	-106*	3	0	4	-33	-8
COc1cccc(Nc2nc(C)nc3c2oc2ccccc23)c1	11	80*	3	-7	2	-6
CCCN(CCC)CC(O)CN(c1ccccc1)S(=O)(=O)c1ccc(C)cc1 (configuration not stated)	-81*	-4	0	-6	-96*	13
O=C(Nc1nnc(SCC(=O)N2CCCCC2)s1)c1ccc(F)cc1F	11	6	1	-8	-152*	-5
COc1ccccc1Nc1nn2c(=O)c3ccc(C(=O)N4CCC(C)CC4)cc3nc2s1	7	-3	0	33	8	4
COc1ccc(C(=O)N2CCN(C3CCCCC3)CC2)cc1OC	-75*	1	0	6	-11	16
C=CCc1ccc(OCC(O)CN2CCN(c3ccccc3OC)CC2)c(OC)c1 (configuration not stated)	-8	0	2	-10	-5	0
Cc1cccc(Cn2c(N3CCN(CCO)CC3)nc3c2c(=O)[nH]c(=O)n3C)c1	29	-1	.	.	0	7
S=c1[nH]nc(C2CC2)n1Cc1ccco1	7	-2	0	53	-323*	-4
CC(NC(=O)c1cccnc1)C(c1ccccc1)N1CCN(C)CC1 (configuration not stated)	-77*	-3	2	11	-1	?
CC(C)CC1C(=O)N(Cc2cn(CCC3OCCCO3)nn2)CCS(=O)(=O)N1Cc1ccc(-c2ccncc2)cc1 (configuration not stated)	-157*	.	0	19	-139*	.
CC(C)(c1ccccc1)c1ccc(OCC(O)CN2CCCC2)cc1 (configuration not stated)	-27	1	1	-5	22	6
O=C1CCC[C@@H]2C[C@@]3(C[C@@H]4CCN1[C@H]24)Nc1cc([N+](=O)[O-])ccc1NC3=NCc1ccccc1	.	.	2	.	.	.
